INS promoter inh = TRM-6 insulin promoter activity inhibition | TRM-6 cells (human fetal islet line), insulin promoter-eGFP reporter, imaging; reporter expression induced with tamoxifen | inhibition, % at 2 µM | hit rate 0.9% among 130,000;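 active = inhibition above the mean plus 3 SD, with well images judged a real hit on visual review, cut at about 60% in these data, passing the limit was not always enough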
WT yeast gro inh = growth inhibition of WT yeast, mitochondrial fusion screen; mitochondrial fusion phenotypic screen, WT strain; inhibition, % at 10 µM; hit rate 2.1% among 190,000; AID 1362; in the data active = inhibition above about 58%; tested in S. cerevisiae
ROMK mod = human ROMK K+ channel modulation, primary screen; P48048; Tet-inducible ROMK, thallium flux fluorescence; actives lie on both sides; hit rate 2% among 130,000; B-score at 10 µM;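 active = signal ratio slope over the read window, or its plate-corrected B-score, at least 3 SD from the plate mean, either direction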;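 also: B-score of the F/F0 ratio slope over 7 to 12 s after thallium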
Target sequence (P48048 whole entry, looked up): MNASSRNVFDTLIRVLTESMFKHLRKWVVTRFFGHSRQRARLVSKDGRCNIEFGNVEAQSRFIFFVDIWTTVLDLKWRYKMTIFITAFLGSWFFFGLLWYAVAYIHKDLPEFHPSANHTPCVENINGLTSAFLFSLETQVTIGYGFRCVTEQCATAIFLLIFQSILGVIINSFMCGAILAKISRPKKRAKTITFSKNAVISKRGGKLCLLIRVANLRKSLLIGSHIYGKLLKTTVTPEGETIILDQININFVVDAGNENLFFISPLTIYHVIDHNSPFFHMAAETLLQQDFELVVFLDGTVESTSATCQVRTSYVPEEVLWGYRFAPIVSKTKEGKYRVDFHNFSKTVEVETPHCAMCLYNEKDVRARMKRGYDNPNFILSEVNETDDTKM
Insulin prom up = MIN6 insulin promoter up-regulation; z-score at 5 µM; hit rate 0.3% among 190,000; AID 1625; MIN6 insulin promoter-GFP reporter, high-content imaging; active compounds read high;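 active = z-score above 3 at 5 µM with at least 500 cells counted in the well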
Cl transport mod = modulates chloride dependent transport by human KCC2; B-score of Tl+ flux slope (higher = more flux/activation; lower = inhibition) at 10 µM; Q9H2X9; hit rate 2.2% among 190,000; KCC2 cells, thallium flux FluoZin-2 fluorescence; AID 1456;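 active = thallium flux slope and its plate-corrected score both differing from the plate sample mean at a set confidence after two filtering rounds, in either direction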;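 also: slope of fluorescence scaled to starting intensity during 10 to 20 s after thallium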
L major viab = reduces viability of Leishmania major promastigotes; inhibition, % at 10 µM; hit rate 9% among 200,000; resazurin fluorescence viability; AID 1063; in the data active = inhibition above about 50%;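 also: promastigotes grown with compound for 44 hours at 28 °C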
* marks the source's active call; other numbers are inactive results. Compounds with a hit are over-represented: about 12% of the library has one in this group of screens.

Results for Cc1ccc(S(=O)(=O)N2Cc3ccccc3CC2C(=O)Nn2cnnc2)cc1 (stereo not drawn) ?
WT yeast gro inh: 9.6; ROMK mod: 0.273; Insulin prom up: -0.36; L major viab: 0.7

What do the screens show for `Clc1ccc(SCCCCN2CCOCC2)cc1`?
INS promoter inh: -6.9; WT yeast gro inh: 18.8; ROMK mod: 0.0264; Insulin prom up: -0.08; Cl transport mod: 0.544; L major viab: 96.7*

How did Cc1nc2cc(Nc3nnc(-c4ccccc4)c4ccccc34)ccc2n1C do in these assays?
INS promoter inh: 40.0; WT yeast gro inh: 9.1; Insulin prom up: -1.31; L major viab: 88.4*

How did O=C(NC(=S)Nc1ccc(N2CCCC2)cc1)c1ccccc1[N+](=O)[O-] do in these assays?
INS promoter inh: 11.1; WT yeast gro inh: 3.9; ROMK mod: 0.0857; Insulin prom up: -0.39; Cl transport mod: 0.166; L major viab: 54.1*

What do the screens show for `CCOc1ccc(N/C(N)=N/c2nc(CSc3nnc(C)s3)cc(=O)[nH]2)cc1`?
Insulin prom up: 1.56; Cl transport mod: 0.482

What do the screens show for `Cc1cccc(NC(=O)CS(=O)(=O)c2c[nH]c3ccccc23)c1C`?
Insulin prom up: 0.15; Cl transport mod: -0.242; L major viab: 0.9

How did O=C(c1ccccc1)c1ccc(OCCCN2CCCC2)cc1 do in these assays?
INS promoter inh: -34.5; WT yeast gro inh: -4.1; ROMK mod: -0.0737; Insulin prom up: 0.2; Cl transport mod: -0.0466; L major viab: 99.0*

How did O=C(NNC(=S)NC(=O)c1ccccc1[N+](=O)[O-])c1ccccc1[N+](=O)[O-] do in these assays?
INS promoter inh: 8.1; WT yeast gro inh: 9.5; ROMK mod: 0.142; Cl transport mod: -0.407; L major viab: -4.7

How did O=C(NCC1CCCN(Cc2ccc3nonc3c2)C1)c1ccc(F)cc1 (stereo not drawn) do in these assays?
WT yeast gro inh: 0.2; ROMK mod: 0.379; Insulin prom up: 0.54; Cl transport mod: -0.206; L major viab: 89.6*

How did CCOC(=O)c1c(NC(=O)c2ccco2)n(C2CCCCC2)c2nc3ccccc3nc12 do in these assays?
INS promoter inh: -40.5; WT yeast gro inh: -9.7; Insulin prom up: -0.36; Cl transport mod: -0.571; L major viab: 99.7*

Results for N#Cc1c(-c2ccc(Cl)cc2Cl)nc2n(c1=O)CCS2 ?
INS promoter inh: 0.0; WT yeast gro inh: -5.5; ROMK mod: 0.558; Insulin prom up: -0.2; L major viab: -3.8

Results for Cc1ccc(/C([O-])=C(/C(=S)NCc2ccc3c(c2)OCO3)[n+]2ccc(N(C)C)cc2)c(C)c1 ?
WT yeast gro inh: 12.4; ROMK mod: 0.431; Insulin prom up: 0.02; Cl transport mod: -0.574; L major viab: -9.3

What do the screens show for `COc1ccc(S(=O)(=O)Nc2cccc(NC(C)=O)c2)cc1`?
INS promoter inh: -40.0; WT yeast gro inh: -17.4; ROMK mod: 0.00578; Insulin prom up: 0.26; L major viab: -4.6

What do the screens show for `Cc1cc(-c2n[nH]c(=S)n2/N=C/c2ccc(C)s2)n[nH]1`?
INS promoter inh: 4.0; WT yeast gro inh: -17.4; ROMK mod: 0.606; Insulin prom up: -0.08; Cl transport mod: 0.414; L major viab: -1.8

What do the screens show for `CCN(CC)c1ccc(/C=N/N2CCN(Cc3ccccc3)CC2)c(O)c1`?
INS promoter inh: -42.1; WT yeast gro inh: 56.8; ROMK mod: -0.0701; Insulin prom up: 0.15; Cl transport mod: -1.18; L major viab: 92.4*

What do the screens show for `COc1ccccc1C(CC(=O)Nc1ccc(C)c(C)c1)c1ccc(OC(C)C)cc1` (stereo not drawn)?
INS promoter inh: 14.7; WT yeast gro inh: 25.6; ROMK mod: -0.24; Insulin prom up: -0.06; Cl transport mod: 0.756; L major viab: 51.1*

Results for C[C@@H]1CN(c2nc3nonc3nc2N2CCSCC2)C[C@H](C)O1 ?
WT yeast gro inh: 4.7; ROMK mod: 0.62; Insulin prom up: 0.6; Cl transport mod: 0.361; L major viab: 4.7

How did O=C(CSCC(=O)OCn1nnc2ccccc2c1=O)Nc1ccc(Cl)cc1 do in these assays?
INS promoter inh: -45.5; WT yeast gro inh: 69.9*; ROMK mod: -1.04; Cl transport mod: -0.152; L major viab: -5.2

How did O=C(Nc1nnc(C2CC2)s1)c1cc(-c2ccccc2)nn1-c1ccccc1 do in these assays?
INS promoter inh: -6.5; WT yeast gro inh: 70.3*; ROMK mod: 0.739; Cl transport mod: 0.305; L major viab: 13.6

How did CC(=O)c1cccc(NC(=O)Nc2csc3c2CCCC3)c1 do in these assays?
WT yeast gro inh: -8.4; ROMK mod: -0.0327; Cl transport mod: 0.224; L major viab: 15.4

Results for CCOC(=O)c1sc(NC(=O)CCN2CCN(C)CC2)c(C(=O)OCC)c1C ?
INS promoter inh: 19.1; WT yeast gro inh: 1.9; ROMK mod: -1.57; Insulin prom up: -0.06; Cl transport mod: 0.87; L major viab: 100.3*

How did Cc1ccc(NC(=O)CN2CCCCCC2)c(Br)c1 do in these assays?
WT yeast gro inh: -8.4; Insulin prom up: 0.01; Cl transport mod: 0.151; L major viab: -6.9

What do the screens show for `O=C(NCc1ccco1)c1cc(-c2ccc3c(c2)OCO3)on1`?
INS promoter inh: 25.0; WT yeast gro inh: -8.9; ROMK mod: 0.211; Insulin prom up: 1.21; L major viab: -2.3

How did CCOC(=O)c1c(N)n(CCOC(=O)c2cccs2)c2nc3ccccc3nc12 do in these assays?
WT yeast gro inh: -1.4; ROMK mod: -0.973; Insulin prom up: 0.64; Cl transport mod: -1.34; L major viab: 60.3*

What do the screens show for `COc1ccc(C)cc1NC(=O)COC(C)=O`?
INS promoter inh: -15.2; WT yeast gro inh: 9.1; ROMK mod: 0.474; Insulin prom up: 3.48*; Cl transport mod: 0.0758; L major viab: -6.2

How did O=C(Nc1ccc(Cl)cc1)c1cc2nc(-c3ccco3)cc(C(F)(F)F)n2n1 do in these assays?
INS promoter inh: 71.4*; WT yeast gro inh: 10.2; ROMK mod: 0.234; Insulin prom up: -1.69; L major viab: 5.5

What do the screens show for `Cc1nn(-c2ccccc2)c(Cl)c1/C=C1\SC(=S)N(C)C1=O`?
INS promoter inh: -35.7; WT yeast gro inh: -7.3; ROMK mod: 0.0383; Insulin prom up: 0.7; Cl transport mod: -0.999; L major viab: 53.3*

Results for O=C1NC2(CCCCC2)Cc2ccccc21 ?
INS promoter inh: -45.5; WT yeast gro inh: 14.9; Insulin prom up: 0.02; L major viab: 2.9

What do the screens show for `Cc1cc2cc(CCNC(=O)c3ccc(Br)o3)c(=O)[nH]c2cc1C`?
INS promoter inh: -27.3; WT yeast gro inh: 95.8*; Insulin prom up: -0.29; Cl transport mod: -0.799; L major viab: 3.5

What do the screens show for `CN1C(=O)C(=O)N(CC(=O)N2CCc3ccccc32)C1=O`?
INS promoter inh: -4.3; WT yeast gro inh: 5.8; ROMK mod: 0.936; Insulin prom up: 1.55; Cl transport mod: 0.0322; L major viab: 2.2
